In PubChem BioAssay (NCI) one finds growth data, which are given here for 40 compounds.

Compounds without any hit were thinned out: in the full panel of roughly 83,000, 20% have a hit.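 A percent growth of 40 corresponds to 60% growth inhibition; 0 means no net growth; -100 means all cells died. Active threshold: below 10.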 Active and inactive are the calls of the source.

This assay has as its system PC-3 prostate. The experiment in a line: NCI-60 one-dose screen, 48 h (100 = growth as untreated, 0 = no growth, -100 = all killed). The following applies: 10 µM unless noted. The method, then:
Growth inhibition of the PC-3 human tumor cell line is measured as a screen for anti-cancer activity. Cells are grown in 96 well plates and exposed to the test compound for 48 hours. Compounds are tested at a single concentration, which is 10^-5 M for most compounds. The reported endpoint is percent growth (GI% or GIPRCNT), where numbers from 0 - 100% represent growth inhibition, and numbers from -100% - 0 represent cell death. For example, a value of 40 represents 60% growth inhibition. A value of 0 means no net growth occurred over the course of the experiment. A value of -40 indicates 40% of cells at the beginning of the experiment died by the end of the experiment. A value of -100 means all cells are dead at the end of the experiment.
NCI-60 Human Tumor Cell Lines Screen was performed using the standard one-dose NCI protocol, which is described in more detail at https://dtp.cancer.gov/discovery_development/nci-60/default.htm.
Compounds with GIPRCNT values below 10 were considered active. Activity score was based on GIPRCNT using the following formula: […]
Score is 0 for GIPRCNT values of 100 or above, 50 for GIPRCNT values of 0, and 100 for GIPRCNT values of -100.
Turning to `COc1cc(C(=O)Nc2cc(O)c(C/C=C(\C)CCC=C(C)C)c(O)c2)cc2c1O[C@]1(C)CC[C@@H](O)C(C)(C)[C@H]1C2`, the growth is 18.1% (inactive). The value for `CN1C(=O)c2cc(Cl)nc3c(NC(=O)c4cccc(Cl)c4)c(Cl)c(NC(=O)c4cccc(Cl)c4)c1c23` was -45.5% (active); that for `Nc1c(C(=O)Nc2ccccc2)sc2nc3c(cc12)CN(C(=O)OCc1ccccc1)CC3` was 46% (inactive); that for `O=c1[nH]nc(-c2ccccc2)c2sc(NC(=S)Nc3ccc(Cl)cc3)nc12` was 92% (inactive).

For `O=S(=O)(Nc1nccs1)c1ccc(Nc2nc(-c3ccncc3)cs2)cc1`, the growth was 96.8% (inactive). Under `COc1cc([C@H](C)c2ccc3ccccc3c2)cc(OC)c1OC` stands 30.5% (inactive); under `C=C(C)[C@@H]1CC[C@]2(C(=O)NCCCO)CC[C@]3(C)[C@H](CC[C@@H]4[C@@]5(C)CCCNC(C)(C)[C@@H]5CC[C@]43C)[C@@H]12`, 49.2% (inactive); under `O=C(CN1N=C(c2ccc(F)cc2)CCC1=O)Nc1nccs1`, 88.3% (inactive). As to `Cc1cnc(SCc2ccc(Cl)cc2Cl)nc1Nc1ccc(Cl)c(Cl)c1`, the growth was 71.6% (inactive). Under `O=C(Nc1cc(=O)[nH]c(=O)[nH]1)C(Cl)Cl` stands 92% (inactive); under `COc1ccc([C@H]2[C@@H](F)C(=O)N2c2cc(OC)c(OC)c(OC)c2)cc1F`, 23.1% (inactive).

With `CC(=O)c1ccc(NC(=O)CSc2nnc(-c3cc(-c4ccc(C)cc4)nc4ccccc34)o2)cc1`, the growth was 53.4% (inactive).

As for `C=CCn1c(CN2CCN(c3cc4c(cc3F)c(=O)c(C(=O)O)cn4C3CC3)CC2)n[nH]c1=S`, the growth is 101% (inactive). Under `C=C1C(=O)O[C@H]2[C@H]1CC/C(COC(=O)CCCCCCC(=O)OC/C1=C/CC[C@@]3(C)O[C@H]3[C@H]3OC(=O)C(=C)[C@@H]3CC1)=C\CC[C@@]1(C)O[C@@H]21` stands 36.1% (inactive); under `Cc1nc2sc(C(=O)Nc3ccccc3)c(N)c2cc1C(C)O` (stereo not given), 21.5% (inactive); under `CCCCCCC/C=C/[C@H]1O[C@]23C(=O)C[C@@]4(C[C@@H](OC5OC(CO)C(O)C(O)C5O)C[C@@H]4[C@H]2C=C1C)OC3=O` (stereo not given in full), 21% (inactive). With `C=C1C(=O)O[C@H]2[C@H]1CC/C(COC(=O)n1ccnc1)=C\CC[C@@]1(C)O[C@@H]21`, the growth is 90.1% (inactive). The value for `COC(=O)CCc1n(Cc2ccc3ccccc3c2)c2ccccc2[n+]1Cc1ccc2ccccc2c1` was 6.6% (active); that for `COC(=O)c1ccc2c(c1)NC(=O)[C@@H]1CCCN21` was 100% (inactive); that for `CCCn1c(N)c(C(N)=O)sc1=S` was 96% (inactive). The value for `FC(F)(F)c1ccc2c(Nc3cccc(C4CC(c5ccccc5)=NN4c4ccc(Cl)cc4)c3)ccnc2c1` (stereo not given) was 34% (inactive); that for `O=C(O)COc1ccc2c(=O)c3sc4c(=O)c5ccccc5c(=O)c4c3c(=O)c2c1` was 54% (inactive). For `c1ccc2nc(N3CCOCC3)c(N3CCCCC3)nc2c1`, the growth is 90.8% (inactive).

Regarding `CC(C)(C)c1nn(-c2ccccc2)c2c1COCN2Cc1ccc(Cl)cc1`, the growth is 63.6% (inactive). For the compound `CC(C)NS(=O)(=O)c1cccc(-c2ccc3c4c(n(CCCN(C)C)c(=O)c3c2)-c2ccccc2C4=O)c1`, the growth was 99.8% (inactive). Turning to `O=C(Nc1nccs1)c1noc2ccccc12`, the growth is 80% (inactive). For the compound `NS(=O)(=O)c1ccc(-n2ncc(NC(=O)Nc3ccc(S(=O)(=O)Nc4nccs4)cc3)c2-c2ccccc2)cc1`, the growth is 111% (inactive). The value for `COc1ccc(C2C(c3ccccc3)C(=O)N2c2cc(OC)c(OC)c(OC)c2)cc1I` (stereo not given) was 22.2% (inactive).

Regarding `O=[N+]([O-])c1cccc(CN(Cc2cccc([N+](=O)[O-])c2O)c2ccccc2)c1O`, the growth is 71.1% (inactive). For the compound `O=C(O)c1ccc(-n2cc(/C=N/Nc3ccc(Cl)cc3Cl)c(-c3ccccc3)n2)cc1`, the growth was 80.7% (inactive). As for `Cn1c2c(c3ccc(-c4ccn[nH]4)cc3c1=O)C(=O)c1ccccc1-2`, the growth is 63.2% (inactive). As to `CCOC(=O)c1c(C(F)(F)F)n([O-])c2ccc(Cl)cc2[n+]1=O`, the growth is -85.7% (active). Take `C=C(C)[C@@H]1CC[C@]2(C(=O)OCCOCCOCC[P+](c3ccccc3)(c3ccccc3)c3ccccc3)CC[C@]3(C)[C@H](CC[C@@H]4[C@@]5(C)CC[C@H](OC(=O)C(Cl)Cl)C(C)(C)[C@@H]5CC[C@]43C)[C@@H]12`: the growth was -23.4% (active). For the compound `CC(C)(C)c1ccc(O)c(Cc2cc(C(C)(C)C)ccc2O)c1`, the growth is 12.5% (inactive). As to `CCOCc1cc(C(C)(C)C)ccc1O`, the growth is 93.7% (inactive).

As for `O=C1C(Cl)=C(Nc2ccc3c(c2NC2=C(Cl)C(=O)c4ccccc4C2=O)C(=O)c2ccccc2C3=O)C(=O)c2ccccc21`, the growth is 11% (inactive). In the case of `CN1CCN(C(=O)[C@@]2(C)CC[C@]3(C)CC[C@]4(C)C(=CC[C@@H]5[C@@]6(C)CC[C@H](OC(=O)c7cccnc7)C(C)(C)[C@@H]6CC[C@]54C)[C@@H]3C2)CC1`, the growth is 46.8% (inactive). The value for `O=C1CC(c2ccc(O)c(O)c2)Oc2cc(O)c([C@@H]3O[C@H](CO)[C@@H](O)[C@H](O)[C@H]3O)c(O)c21` (stereo not given in full) was 97.3% (inactive); that for `N#Cc1ccc(Oc2ccc3ccc(=O)oc3c2)cc1` was 94.5% (inactive).

`CC(=O)[C@@H]1CC[C@]2(C(=O)O)CC[C@]3(C)[C@H](CC[C@@H]4[C@@]5(C)Cc6c([nH]c7ccccc67)C(C)(C)[C@@H]5CC[C@]43C)[C@@H]12`: the growth was 40.7% (inactive).
